The results in this text go back to PubChem BioAssay (NCATS).

Assay [1] deals with Cellular tumor antigen p53 (Homo sapiens) (UniProt P04637). The assay is described as follows: Primary qHTS for small molecule compounds that upregulate eGFP-tagged delta133p53alpha (in N-terminal) cells. (AID 2060322). Also: nearly all actives have a fitted effect of over 75% in size.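 As to activation: series mostly up to about 56 µM; 0% = DMSO vehicle and 100% = reference activator.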 Conditions: NCI-H358 eGFP-delta133p53alpha fluorescence, 24 h; activation: stronger effect = higher value. The gist of the method: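 NCI-H358 cells pre-induced 24 h with 10 ng/ml doxycycline to express N-terminal eGFP-delta133p53alpha, then dosed 24 h at 37C without doxycycline; fixed, Hoechst-stained, GFP intensity by laser scanning cytometry, normalized to DMSO (0%) and 57.5 uM 5-azacytidine (100%).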

Assay [2] in a line: BET inhibitor-based combinations targeting novel dependencies in MECOM-rearranged (r) AML: SET-2 cell line (AID 2202231). Also: nearly all actives have a fitted effect of over 35% in size.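 As to viability: plate controls were DMSO treated cells for no effect and wells without cells for full effect.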 Conditions: SET-2 AML cells viability, CellTiter-Glo luminescence, 48 h; viability: stronger effect = lower value, concentration not given here. In a few lines: (§1)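 Each compound was tested at eleven concentrations on cells seeded at 500/well. After two days' incubation, ATP-based luminescence reported viability; responses relative to DMSO and blank wells yielded AUC and cell-line-centred Z-AUC.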

A short description of assay [3]: BET inhibitor-based combinations targeting novel dependencies in MECOM-rearranged (r) AML: OCI-AML3 cell line (AID 2202232). Also: nearly all actives have a fitted effect of over 35% in size. Conditions: Potency: OCI-AML3 viability. In a few lines: as §1
Assay [4] can be described thus: BET inhibitor-based combinations targeting novel dependencies in MECOM-rearranged (r) AML: MV-4-11 cell line (AID 2202233). Also: nearly all actives have a fitted effect of over 45% in size. The gist of the method: (§2)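 First, 500 cells per well were seeded; next, drugs were pinned as 11-point doses; then plates sat 48 hr in the incubator; finally CellTiter-Glo was added and luminescence read, with AUC and Z-AUC computed.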
Assay [5] is described as follows: BET inhibitor-based combinations targeting novel dependencies in MECOM-rearranged (r) AML: HNT-34 cell line (AID 2202234). Also: nearly all actives have a fitted effect of over 35% in size. The gist of the method:
as §2

Assay [6] can be described thus: BET inhibitor-based combinations targeting novel dependencies in MECOM-rearranged (r) AML: UCSD-AML1 cell line (AID 2202235). Also: nearly all actives have a fitted effect of over 40% in size. In a few lines: as §2
Assay [7] in a line: BET inhibitor-based combinations targeting novel dependencies in MECOM-rearranged (r) AML: AML-191 cell line (AID 2202236; also: nearly all actives have a fitted effect of over 35% in size). The gist of the method:
as §1

Assay [8] is described as follows: BET inhibitor-based combinations targeting novel dependencies in MECOM-rearranged (r) AML: AML-194 cell line (AID 2202237; also: nearly all actives have a fitted effect of over 40% in size). The gist of the method: as §1

“And” between values parts separate entries of the source, which are not always exact repeats. Equal entries are not always repeated. Results filed as inconclusive are left out. A number with no mark means an inactive call. The source made the active and inactive calls. Calls follow the shape of the dose curve; as a rule, active = well fitted curve in the direction sought with a large enough effect; inconclusive = small, poorly fitted or top-dose-only effect, or another doubt; inactive = no such curve, though single readings can be large; an effect the other way counts as inactive or inconclusive. Positions of bridges follow the written chain, without caps; N, C: chain ends. Non-standard residues stand in square brackets, D forms with d. Residues, ends and D or L forms follow the SMILES beside them. ξ: configuration not given here. *: point of attachment. Octanoyl(6-Me) = CCC(C)CCCCC(=O)*; ξThr(3R) = C[C@@H](O)C(N)C(=O)O; dDab = NCC[C@@H](N)C(=O)O; Dab = NCC[C@H](N)C(=O)O
Potency is read from the fitted curve at half-maximal effect.

Sequence of Cellular tumor antigen p53 (Homo sapiens) (P04637 whole entry, looked up): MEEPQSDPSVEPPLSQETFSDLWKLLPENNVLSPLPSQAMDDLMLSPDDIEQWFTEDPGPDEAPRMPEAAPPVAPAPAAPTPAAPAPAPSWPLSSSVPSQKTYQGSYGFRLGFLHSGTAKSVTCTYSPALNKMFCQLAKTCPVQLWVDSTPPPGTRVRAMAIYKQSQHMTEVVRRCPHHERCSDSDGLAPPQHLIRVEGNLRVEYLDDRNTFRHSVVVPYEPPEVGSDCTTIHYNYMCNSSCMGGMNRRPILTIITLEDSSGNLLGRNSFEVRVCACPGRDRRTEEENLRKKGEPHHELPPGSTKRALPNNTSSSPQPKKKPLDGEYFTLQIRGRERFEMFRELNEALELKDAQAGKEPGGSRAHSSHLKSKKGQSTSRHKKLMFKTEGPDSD

For the molecule `Cc1nc2cnc3ccc(C#Cc4cccnc4)cc3c2n1-c1ccc(C(C)(C)C#N)cc1`, the activation in assay [1] is 35.7%. Also, the Potency in assay [2] was 1.66 µM (active); in assay [3] it was 2.95 µM (active); in assay [4], 0.742 µM (active); in assay [5] it was 0.525 µM (active); in assay [6], 0.296 µM (active); in assay [7], 0.59 µM (active). In addition, in assay [8], the Potency was 0.468 µM (active).
In the case of `CCOC(=O)C1=C[C@@H](OC(CC)CC)[C@H](NC(C)=O)[C@@H](N)C1`, the activation in assay [1] was -8.89%. For the same molecule, in assay [2], the viability was 112%. The Potency result in assay [3], in assay [4], in assay [5], in assay [6], in assay [7] and in assay [8] was “inactive” each time.
Turning to `CCC(C)CCCCC(=O)N[C@@H](CCN)C(=O)NC(C(=O)N[C@H](CCN)C(=O)N[C@@H]1CCNC(=O)C([C@@H](C)O)NC(=O)[C@@H](CCN)NC(=O)[C@@H](CCN)NC(=O)[C@@H](CC(C)C)NC(=O)[C@H](Cc2ccccc2)NC(=O)[C@H](CCN)NC1=O)[C@@H](C)O` (stereo partly drawn) ({Octanoyl(6-Me)}-[Dab][ξThr(3R)][dDab][dDab][Dab]F[dL][dDab][dDab][ξThr(3R)]; lactam 4-C), the activation in assay [1] is 11.9%. The viability in assay [2] is 126%. Besides, the Potency result in assay [3], in assay [4], in assay [5], in assay [6], in assay [7] and in assay [8] was “inactive” each time.
In the case of `Oc1ccc(-c2ccc(-c3cc(Nc4cccc(CNC5CC5)c4)n[nH]3)cc2)c(O)c1`, the Potency was 43.2 µM (active) in assay [1]; 7.42 µM (active) in assay [2]; 1.86 µM (active) in assay [3]; 1.18 µM (active) in assay [4]; 3.72 µM (active) in assay [5]; 2.35 µM (active) in assay [6]. In addition, the Potency in assay [7] was 2.95 µM (active); in assay [8] it was 3.72 µM (active).
Take `Cc1noc(-c2ccc(CSCCC(=O)O)cc2)c1NC(=O)OC(C)c1ccccc1Cl` (centres undefined): in assay [1], the activation is -1.99%. The viability in assay [2] was 114%. Besides, the Potency result in assay [3], in assay [4], in assay [5], in assay [6], in assay [7] and in assay [8] was “inactive” each time.
Take `COc1cc(C(=O)NS(=O)(=O)c2ccccc2C)ccc1Cc1cn(C)c2ccc(NC(=O)OC3CCCC3)cc12`: in assay [1], the activation was 105%. For the same molecule, in assay [2], the viability is 119%. Further, the Potency result in assay [3], in assay [4], in assay [5], in assay [6], in assay [7] and in assay [8] was “inactive” throughout.
In the case of `OC[C@H]1OC(O)C[C@@H](O)[C@H]1O` (some centres undefined), the activation in assay [1] was 27.8%. The viability in assay [2] is 110%. The Potency result in assay [3], in assay [4], in assay [5], in assay [6], in assay [7] and in assay [8] was “inactive” each time.
`c1ccc(CNc2nc(NCc3ccccc3)c3ccccc3n2)cc1`: in assay [1], the activation was 44.2%. The Potency in assay [2] is 16.6 µM (active); in assay [3] it was 18.6 µM (active); in assay [4], 9.34 µM (active); in assay [5], 9.34 µM (active); in assay [6], 8.33 µM (active); in assay [7], 9.34 µM (active). Besides, the Potency in assay [8] is 9.34 µM (active).
For the molecule `CC1CNc2c(cccc2S(=O)(=O)N[C@@H](CCCN=C(N)N)C(=O)N2CC[C@@H](C)C[C@@H]2C(=O)O)C1` (some centres undefined), the activation in assay [1] was 8.55%. For the same molecule, the viability in assay [2] was 116%. Further, the Potency result in assay [3], in assay [4], in assay [5], in assay [6], in assay [7] and in assay [8] was “inactive” in each case.
In the case of `Nc1ccn([C@@H]2CS[C@H](CO)O2)c(=O)n1`, in assay [1], the activation is -9.96%. Moreover, in assay [2], the viability was 113%. Also, the Potency entry in assay [3], in assay [4], in assay [5], in assay [6], in assay [7] and in assay [8] was “inactive” in each case.
Take `C[C@H](NC(=O)c1sccc1OCc1ccc(Cl)cc1)c1ccccc1`: in assay [1], the activation was 16.4%. Moreover, the Potency in assay [2] was 16.6 µM (active); in assay [4] it was 13.2 µM (active). The Potency result in assay [3], in assay [5], in assay [6], in assay [7] and in assay [8] was “inactive” throughout.
As to `CC#CCn1c(N2CCC[C@@H](N)C2)nc2c1c(=O)n(Cc1nc(C)c3ccccc3n1)c(=O)n2C`, in assay [1], the activation is 6.37%. Also, in assay [2], the viability was 113%. Moreover, the Potency result in assay [3], in assay [4], in assay [5], in assay [6], in assay [7] and in assay [8] was “inactive” in each case.
`Nc1nc2c(c(=O)[nH]1)N(C=O)[C@H](CNc1ccc(C(=O)N[C@@H](CCC(=O)O)C(=O)O)cc1)CN2`: the activation in assay [1] was 10.2%. Also, the viability in assay [2] is 115%. For the same molecule, the Potency result in assay [3], in assay [4], in assay [5], in assay [6], in assay [7] and in assay [8] was “inactive” throughout.
Take `Nc1ncnc2ccccc12`: the activation in assay [1] is 22.8%. Besides, the viability in assay [2] is 115%. In addition, the Potency result in assay [3], in assay [4], in assay [5], in assay [6], in assay [7] and in assay [8] was “inactive” throughout.
Take `O=S(=O)(O)CCS`: the activation in assay [1] is 32.2% and 4.28%. Further, the viability in assay [2] was 120%. Besides, the Potency result in assay [3], in assay [4], in assay [5], in assay [6], in assay [7] and in assay [8] was “inactive” throughout.
As for `O=C(NC(Cc1cc(=O)[nH]c2ccccc12)C(=O)O)c1ccc(Cl)cc1` (centres undefined), the activation in assay [1] was -0.837% and -7.77%. For the same molecule, the viability in assay [2] was 120%. For the same molecule, the Potency entry in assay [3], in assay [4], in assay [5], in assay [6], in assay [7] and in assay [8] was “inactive” throughout.
Turning to `CN(Cc1cc(Br)cc(Br)c1N)C1CCCCC1`, the activation in assay [1] was -11.7% and 14.8%. Also, the viability in assay [2] is 102%. Moreover, the Potency entry in assay [3], in assay [4], in assay [5], in assay [6], in assay [7] and in assay [8] was “inactive” each time.
Consider `COC1CCC(N(C(=O)C2CCC(C)CC2)c2cc(C3=CCCCC3)sc2C(=O)O)CC1` (centres undefined), for which the activation in assay [1] is -11.2%. The viability in assay [2] was 113%. Moreover, the Potency entry in assay [3], in assay [4], in assay [5], in assay [6], in assay [7] and in assay [8] was “inactive” each time.
